ATXN viability = viability counter-screen for ATXN expression inhibitors | S2 cells (HEK-293 line with an ATXN2-luciferase reporter) viability, CellTiter-Fluor protease fluorescence, 24 h | Potency, µM (titrated, usually from 56.7 µM), actives largely listed as cytotoxic | 400,000 compounds, 0.49% hits | AID 651635; note: nearly all actives have a fitted effect of over 40% in size
HepG2 tox = counter-screen for TGF-b inhibitors: cytotoxicity in HepG2 cells. HepG2 CAGA-GFP viability, ATP luminescence, 18 h. Potency, µM (titrated, usually from 46.1 µM), hits mostly cytotoxic. 410,000 compounds, 0.76% hits. AID 588856
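CellTiter-Glo luminescence gave cytotoxicity after 18 hours at 37 degrees C. The cells were HepG2 CAGA-GFP in 1% FBS DMEM, stimulated with 500 pg/mL TGF-beta after compound addition. %Activity was normalised to no-cell wells (complete cell-killing) and DMSO (no toxicity), and curves were fitted and classified.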
DRD3 antagonist = blocks the human D3 dopamine receptor. 360,000 compounds, 2.5% hits. AID 652054. D3R cells, DiscoveRx beta-arrestin luminescence, antagonist mode; stronger effect = lower value. max response, negative = inhibition, %. P35462; in the data active = max response below about -50%; inconclusive = no clear call, values can overlap the other calls
Target sequence (P35462 whole entry, looked up): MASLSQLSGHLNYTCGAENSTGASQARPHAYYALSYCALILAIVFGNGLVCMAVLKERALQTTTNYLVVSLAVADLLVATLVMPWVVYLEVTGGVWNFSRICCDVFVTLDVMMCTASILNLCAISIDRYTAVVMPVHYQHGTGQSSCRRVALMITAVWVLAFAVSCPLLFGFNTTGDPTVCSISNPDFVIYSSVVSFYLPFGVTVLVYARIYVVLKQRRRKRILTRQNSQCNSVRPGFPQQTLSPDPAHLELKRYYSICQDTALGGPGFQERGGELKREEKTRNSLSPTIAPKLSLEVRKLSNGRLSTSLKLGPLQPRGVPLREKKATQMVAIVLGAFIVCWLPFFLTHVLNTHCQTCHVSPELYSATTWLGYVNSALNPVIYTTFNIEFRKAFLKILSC
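Cells plated overnight at 1500 cells/well, then exposed to library compounds with dopamine controls for 90 minutes at 37 degrees C. DiscoveRx reagent added for 30–60 minutes at room temperature; luminescence read, quantitative HTS format.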
ATXN2 expr inh = inhibitors of ATXN2 expression; HEK-293 ATXN2-luciferase reporter, luminescence, 24 h; Potency, µM (doses to about 57 µM), hits mostly inhibitors; 360,000 compounds, 0.72% hits; AID 1745845; note: nearly all actives have a fitted effect of over 55% in size
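qHTS (up to 57 uM final) was run with 24 h compound exposure of reporter cells at 37 °C. Each well was multiplexed: SteadyGlo luminescence measured ATXN2-luciferase expression after a fluorogenic Gly-Phe-AFC viability readout (25 uM final).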
DRD3 agonist = agonists of human D3 dopamine receptor; 410,000 compounds, 0.58% hits; AID 652048; D3R DiscoveRx beta-arrestin cells, luminescence, 90 min; max activation, %; in the data active = max activation above about 30%
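Agonist-mode cell screen: cells plated at 1500/well and incubated overnight at 37 °C, then exposed to library compounds for 90 min at 37 °C. Detection reagent was added for 30–60 min at room temperature, and luminescence was read.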
TGFb inhibitor = inhibitors of TGF-b signaling | HepG2 CAGA-GFP TGF-b/SMAD3 reporter, GFP fluorescence, 18 h; TGF-beta stimulated, 500 pg/mL final | 410,000 compounds, 1.2% hits | AID 588855 | Potency, µM (top dose mostly 46.1 µM), usual class: inhibitors; note: nearly all actives have a fitted effect of over 65% in size
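Read-out: total well GFP (ex488/em500-530) summed from mean per-cell fluorescence. Cells: HEPG2 CAGA-GFP, 1% FBS DMEM, 18 h at 37 degrees C with 500 pg/mL final TGF-beta. Unstimulated wells served as the full-inhibition control; stimulated DMSO wells = 0%.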
Each line names hits and unclear results; the compound was inactive in the other large screens; ! = not confirmed by another sample. The list is not random: actives were taken first. Their share in the collection is about 4.7%. Unless noted, calls come from the whole dose curve; as a rule, active = well fitted curve in the direction sought with a large enough effect; inconclusive = small, poorly fitted or top-dose-only effect, or another doubt; inactive = no such curve, though single readings can be large; an effect the other way counts as inactive or inconclusive.

Cc1ccccc1-c1ccc(CN2CCc3nnc(CNC(=O)c4ccccn4)n3CC2)cc1	none (no result: HepG2 tox, DRD3 antagonist, ATXN2 expr inh, DRD3 agonist, TGFb inhibitor)
CCC/C(=N\NC(=O)c1csc(C)c1C)c1cccs1	DRD3 antagonist -51
O=S1(=O)CCOC[C@H](c2ccccc2)N1Cc1ccccc1	none
Cc1ccc(C)c(CN2C[C@H](Sc3ccccn3)C[C@H]2C(=O)Nc2ccc3sc(C)nc3c2)c1	none (no result: HepG2 tox, DRD3 antagonist, ATXN2 expr inh, DRD3 agonist, TGFb inhibitor)
O=C1NC[C@@H](c2ccccc2)OC(=O)[C@H](Cc2ccc(F)cc2)C/C=C\C[C@@H]1CC(=O)N(CCO)Cc1ccccc1	ATXN viability inconclusive, DRD3 antagonist -67, ATXN2 expr inh inconclusive, TGFb inhibitor inconclusive
CC1CCN(CC(=O)N2c3ccccc3CCc3ccccc32)CC1	DRD3 antagonist -64.0
Cc1ccc(-c2nc(C(=O)NCC3CCCO3)cc3c2[nH]c2ccccc23)cc1 (centres undefined)	ATXN viability inconclusive, ATXN2 expr inh inconclusive
Cc1cc(NC(=O)NC(=O)c2ccccc2NC(=O)CN)ccc1Oc1ncc(Br)cn1	ATXN viability inconclusive, TGFb inhibitor inconclusive
COc1cc(NC(=S)NC(=O)CCc2ccccc2)cc(OC)c1	DRD3 antagonist -52, TGFb inhibitor inconclusive
COc1ccc(C(=O)/C=C/C(=O)N(CC(=O)NC2CCCCC2)Cc2ccccc2)c(O)c1	ATXN viability inconclusive, DRD3 antagonist -115.2, ATXN2 expr inh inconclusive, TGFb inhibitor inconclusive
COc1ccc(C(=O)NCCN=C2NS(=O)(=O)c3ccccc32)cc1	none
CC(C)(C)C1CCC(=NNC(=O)C2COc3ccccc3O2)CC1 (centres undefined)	none
O=C(c1ccc2c(c1)OCCO2)N(Cc1cccnc1)c1nc2c(Cl)cccc2s1	TGFb inhibitor inconclusive (no result: ATXN viability, DRD3 antagonist, ATXN2 expr inh)
Cc1[nH]c2ccccc2c1/C=N/NC(=O)c1cc(-c2ccccc2)n[nH]1	ATXN viability inconclusive
N#CC(=C1C=CC(=NO)C(Cl)=C1)c1ccccc1	DRD3 antagonist -81.5, TGFb inhibitor 11.2µM
COc1cc(OC)c2c(-c3ccccc3)cc(=O)oc2c1C(CCN1CCCC1)c1ccc2c(c1)OCO2 (centres undefined)	ATXN viability inconclusive, DRD3 antagonist inconclusive, TGFb inhibitor inconclusive
Cc1ccc(Cl)cc1N1CCN(C(=O)c2ccc3c(c2)N(Cc2ccccc2F)C(=O)c2ccccc2S3=O)CC1 (centres undefined)	none (no result: DRD3 antagonist)
O=c1c2ccccc2[nH]c(=S)n1CCCN1CCC(Cc2ccccc2)CC1	ATXN viability inconclusive, DRD3 antagonist -90 (no result: ATXN2 expr inh)
COCCCNCCCCOc1ccc(Br)cc1C	DRD3 antagonist -97, ATXN2 expr inh inconclusive, TGFb inhibitor inconclusive
CC(=O)Nc1ccccc1C	none
CC(NC(=O)c1cccnc1)c1nnc2n1CCN(Cc1ccc(-c3ccccc3Cl)o1)CC2 (centres undefined)	none (no result: HepG2 tox, DRD3 antagonist, ATXN2 expr inh, DRD3 agonist, TGFb inhibitor)
COc1cc(NC(=O)Cc2ccccc2)cc(OC)c1	none
NC(=O)C1CCN(Cc2nc(-c3ccccc3)no2)CC1	DRD3 agonist 34
CCC[C@@H](CN[C@@H](CNC)C(C)C)NCCCCc1ccccc1	ATXN viability inconclusive, HepG2 tox 16µM, ATXN2 expr inh inconclusive, TGFb inhibitor inconclusive
CC(C)(C)n1ncc2c(=O)n(Cc3cccc(C(F)(F)F)c3Cl)cnc21	none (no result: ATXN viability, DRD3 antagonist, ATXN2 expr inh, DRD3 agonist)
CC[n+]1c(/C=C/c2ccc(N(C)C)cc2)ccc2ccccc21	ATXN2 expr inh inconclusive, TGFb inhibitor 3.5µM (no result: ATXN viability)
COc1ccc(CNC(=O)c2nc(SC(C)C)ncc2Cl)cc1	none (no result: DRD3 antagonist)
COc1ccc(C(CNC(=O)c2ccc(S(=O)(=O)N3CCCC3)cc2)N(C)C)cc1OC (centres undefined)	none
Cc1sc(NC(=O)c2ccco2)nc1-c1ccc2c(c1)CC(C)N2C(=O)C1CC1 (centres undefined)	ATXN2 expr inh inconclusive, DRD3 agonist 42, TGFb inhibitor inconclusive (no result: ATXN viability)
N#Cc1nc(N(c2ccccc2)c2ccccc2)nc(-n2cccc2)n1	TGFb inhibitor inconclusive (no result: ATXN viability, DRD3 antagonist, ATXN2 expr inh, DRD3 agonist)
CCn1c(=O)c([N+](=O)[O-])c(Cl)c2ccccc21	ATXN viability 35µM, DRD3 antagonist -115, TGFb inhibitor inconclusive
N#Cc1ccc(OCC(O)CN2CCC(C(O)(c3ccccc3)c3ccccc3)CC2)cc1 (centres undefined)	none
CCCCN1C(=O)/C(=c2\sc3nc(=O)c(-c4ccccc4)nn3c2=O)c2ccccc21	DRD3 antagonist -68.5
CCCOc1cccc(C(=O)Nc2cc(-c3ccccc3)no2)c1	ATXN viability inconclusive (no result: DRD3 antagonist)
C[N+](C)(CCCCCI)c1ccc(/C=C/c2nc3ccccc3s2)cc1	TGFb inhibitor 8.9µM (no result: ATXN viability, DRD3 antagonist, ATXN2 expr inh, DRD3 agonist)
CCN(CC)C(=O)c1ccc(Nc2nnc(-c3ccc(C)c(S(=O)(=O)NC)c3)c3ccccc23)cc1	TGFb inhibitor 11µM (no result: DRD3 antagonist)
CCOC(=O)C(=CNc1cc(OC)ccc1-n1cccc1)C(=O)OCC	ATXN viability inconclusive, DRD3 agonist 51
Nc1nc(N)c2c(ccc3nccc32)[nH]1	ATXN viability inconclusive, HepG2 tox 1.26µM, TGFb inhibitor inconclusive (no result: ATXN2 expr inh)
COc1ccc(/C=N/NC(=O)c2ccccc2)cc1CN1CCN(c2ccc(F)cc2)CC1	none
COc1cn(CC(=O)Nc2ccc(C)cc2C)c(CN2CCCCC2)cc1=O	none (no result: ATXN viability, DRD3 antagonist, ATXN2 expr inh)
CN(C)c1c(Br)cc(C=O)cc1Br	none (no result: ATXN viability, DRD3 antagonist, ATXN2 expr inh, DRD3 agonist)
Cc1ccc(Nc2nc(N)nc(CC#N)n2)cc1	TGFb inhibitor 12.6µM
COCCn1c(=O)[nH]c2cc(C(=O)NCCN3CCN(c4ccccc4)CC3)ccc2c1=O	DRD3 antagonist inconclusive
O=S(=O)(c1ccc(OC(F)(F)F)cc1)N1CCN(c2nc(-c3cccs3)nc3ccccc23)CC1	none (no result: ATXN viability, DRD3 antagonist, ATXN2 expr inh, DRD3 agonist)
CN[C@@H](C)C(=O)N[C@H]1CCCC[C@H]2CC[C@@H](C(=O)N[C@@H](c3ccccc3)c3cn(CCCCc4ccc(CCCCn5cc([C@@H](NC(=O)[C@@H]6CC[C@@H]7CCCC[C@H](NC(=O)[C@H](C)NC)C(=O)N76)c6ccccc6)nn5)cc4)nn3)N2C1=O	none (no result: ATXN viability, HepG2 tox, DRD3 antagonist, DRD3 agonist, TGFb inhibitor)
O=C(O)c1ccc(NC(=O)c2cn(-c3ccccc3)nc2-c2cccc(Cl)c2)cc1	ATXN viability inconclusive, DRD3 agonist 36
CCCCCc1cc(=O)oc2c(C(CCN3CCCC3)c3ccc4c(c3)OCO4)c(OC)cc(OC)c12 (centres undefined)	TGFb inhibitor inconclusive (no result: ATXN viability, DRD3 antagonist, ATXN2 expr inh, DRD3 agonist)

Compound activity from PubChem BioAssay.
